In PubChem BioAssay:

How the values were obtained:
[1] = tested on: Human papillomavirus type 1a protein E7 (residues 44-93); assay: HPV1a E7 fragment binders on microarrays, primary screen, biochemical, small-molecule microarray, residues 44-93, 635 nm fluorescence (AID 1108); settings: small-molecule microarray binding, fluorescence 635 nm; higher = more signal;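 note: E7 fragment applied at 1 µg/mL in TBST for 1 h at 4 C; score combines spot fluorescence with its signal to noise ratio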
[2] = modulators of HCV replicon luciferase signal, primary screen, HCV replication inhibitor project, Huh7 cells, luciferase reporter (AID 1109); settings: 48 h, higher = more signal;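 note: huh7 hepatoma cells harbouring a luciferase neomycin HCV replicon reporter; luciferase luminescence as measure of HCV replicon replication; test concentration not given here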
[3] = target: Left-right determination factor 2 (Homo sapiens) (UniProt O00292); assay: LEFTY2 binders on small-molecule microarrays, primary screen, biochemical, small-molecule microarray, 635 nm fluorescence scan (AID 1110); settings: LEFTY2 binding, higher = more signal
Sequence of Left-right determination factor 2 (Homo sapiens) (O00292 whole entry, looked up): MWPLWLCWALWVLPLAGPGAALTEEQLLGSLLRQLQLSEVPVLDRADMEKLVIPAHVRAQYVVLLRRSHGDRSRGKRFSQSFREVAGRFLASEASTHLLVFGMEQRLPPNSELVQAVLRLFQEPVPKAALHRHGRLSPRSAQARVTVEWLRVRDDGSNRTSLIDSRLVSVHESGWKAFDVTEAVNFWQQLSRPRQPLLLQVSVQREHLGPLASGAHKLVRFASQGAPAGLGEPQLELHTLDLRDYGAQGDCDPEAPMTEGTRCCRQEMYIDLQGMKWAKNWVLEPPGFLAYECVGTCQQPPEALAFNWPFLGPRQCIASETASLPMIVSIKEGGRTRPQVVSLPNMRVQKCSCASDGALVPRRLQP

[4] = target: Calmodulin-1 (Homo sapiens) (UniProt P0DP23); assay: CALM1 binders on microarrays, EGTA buffer, profiling panel, biochemical, small-molecule microarray, Cy5-labelled CALM1 (AID 1111); settings: Cy5-CALM1 binding fluorescence, higher = more signal;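 note: labelled calmodulin applied in Tris saline Tween buffer holding calcium plus EGTA and DTT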
[5] = target: Calmodulin-1 (Homo sapiens) (UniProt P0DP23); assay: calcium-bound CALM1 binders on microarrays, profiling panel, artefact control for SMM control-protein annotation, biochemical, small-molecule microarray, Cy5-labelled CALM1, plus calcium (AID 1112); settings: Cy5-CALM1 binding fluorescence, higher = more signal;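 note: score merges spot fluorescence with signal to noise from triplicate slides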
[6] = small-molecule microarray binders of probe aWnt5a, primary screen, biochemical, biotinylated probe, 635/667 nm fluorescence (AID 1113); settings: higher = more signal;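 note: score merges 667 nm fluorescence intensity with signal-to-noise per printed feature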
[7] = small-molecule microarray binders of probe aShh, primary screen, biochemical, biotinylated probe, 635/667 nm fluorescence (AID 1114); settings: higher = more signal;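 note: probe is biotin-labelled aShh protein from a stem cell growth factor screen; measures binding of labelled protein to compounds printed on the slide; score merges feature fluorescence at 667 nm with signal-to-noise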
[8] = small-molecule microarray binders of probe aNog, primary screen, biochemical, biotinylated probe, 635/667 nm fluorescence (AID 1115); settings: higher = more signal;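 note: probe is biotinylated aNog protein used at 0.15 µg/mL for 1 h at 4 C; z-score combines 667 nm fluorescence of each spot with its signal to noise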
[9] = target: Torsin-1A-interacting protein 1 (Homo sapiens) (UniProt Q5JTV8); assay: LAP1 binders from COS7 cell lysate, primary screen, small-molecule microarray, 635/667 nm fluorescence (AID 1116); settings: COS7-hLAP1 lysate binding, 635 nm fluorescence, higher = more signal
Sequence of Torsin-1A-interacting protein 1 (Homo sapiens) (Q5JTV8 whole entry, looked up): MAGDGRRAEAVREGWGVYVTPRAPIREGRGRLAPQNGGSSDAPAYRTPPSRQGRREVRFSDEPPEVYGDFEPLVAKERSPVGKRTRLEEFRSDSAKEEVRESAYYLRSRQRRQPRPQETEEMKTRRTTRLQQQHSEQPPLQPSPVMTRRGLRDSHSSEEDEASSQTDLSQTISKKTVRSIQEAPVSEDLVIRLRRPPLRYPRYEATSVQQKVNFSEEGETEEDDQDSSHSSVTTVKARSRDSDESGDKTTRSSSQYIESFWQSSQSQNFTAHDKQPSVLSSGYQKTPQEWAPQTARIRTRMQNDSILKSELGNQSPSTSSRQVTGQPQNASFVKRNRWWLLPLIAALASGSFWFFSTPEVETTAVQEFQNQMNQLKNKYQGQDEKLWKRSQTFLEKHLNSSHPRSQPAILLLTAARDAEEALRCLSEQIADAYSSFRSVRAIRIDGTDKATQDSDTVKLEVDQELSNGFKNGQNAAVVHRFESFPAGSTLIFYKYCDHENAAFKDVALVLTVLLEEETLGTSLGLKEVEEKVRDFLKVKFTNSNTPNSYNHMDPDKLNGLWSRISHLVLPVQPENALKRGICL

[10] = target: Alpha-bungarotoxin (Bungarus multicinctus) (UniProt P60615); assay: alpha-bungarotoxin binders on microarray, profiling panel, artefact control for SMM control protein annotation, biochemical, small-molecule microarray, Alexa647 label, 635/667 nm fluorescence (AID 1117); settings: alpha-BTX-A647 binding fluorescence, higher = more signal
Sequence of Alpha-bungarotoxin (Bungarus multicinctus) (P60615 whole entry, looked up): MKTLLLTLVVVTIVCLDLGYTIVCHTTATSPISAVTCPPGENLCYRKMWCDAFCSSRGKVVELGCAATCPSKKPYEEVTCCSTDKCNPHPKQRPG

| Structure (SMILES) | composite z-score [1] | z-score [2] | composite z-score [3] | composite z-score [4] | composite z-score [5] | composite z-score [6] | composite z-score [7] | composite z-score [8] | composite z-score [9] | composite z-score [10] |
| --- | --- | --- | --- | --- | --- | --- | --- | --- | --- | --- |
| O=C1c2ccccc2[C@@]2(Cc3ccccc3N(Cc3ccccc3)C2=O)[C@H](c2ccc(CO)cc2)N1C1CCCCC1 | 0.438 | -0.717 | 0.186 | 0.0329 | -0.105 | -0.202 | 0.0062 | -0.444 | -0.345 | 0.0868 |
| COCCOC(=O)N1C(=O)[C@@]2(c3ccccc31)[C@H](C(=O)NC[C@H](O)c1ccccc1)[C@H]1C(=O)O[C@H](c3ccccc3)[C@H](c3ccccc3)N1[C@@H]2c1ccc(OCCO)cc1 | 1.11 | -1.33 | 0.965 | 0.932 | -0.373 | -0.0263 | 0.0723 | -0.466 | 1.13 | 0.247 |
| [N-]=[N+]=NCc1ccccc1C[C@]1(C(=O)O)N=C(c2ccc(OCCCO)cc2)O[C@H]1c1ccccc1 | 0.903 | -0.748 | -1.18 | 1.17 | 0.671 | -0.096 | -0.0626 | 1.29 | 3.14 | 0.966 |
| Cc1cc(C)cc(N2C(=O)CS(=O)(=O)C2c2cccc([N+](=O)[O-])c2)c1 (stereo not given) | -0.489 | -0.0865 | 0.39 | 1.47 | 0.395 | -0.15 | 0.108 | 0.549 | 1.23 | 1.25 |
| O=C1OCCC/C=C\[C@H]2OC34C=CCN(Cn5nnc6ccccc65)C(=O)[C@H]3N(CCCCCO)C(=O)[C@@H]4C12 (stereo not given in full) | -0.921 | 0.0311 | -1.5 | -0.709 | -0.388 | -0.175 | -0.0035 | -0.0894 | -0.118 | -0.697 |
| COC(=O)[C@@]1(Cc2ccccc2)[C@H]2c3cc(C(=O)N4CCCC4)n(Cc4ccc(C)o4)c3C[C@H]2CN1C(=O)c1ccccc1 | 0.114 | -1.82 | -0.334 | 1.58 | -0.149 | -0.213 | -0.214 | -0.153 | 0.618 | 0.326 |
| CCOC(=O)C1=C[C@@H](C(C)C)N(S(=O)(=O)c2ccc(C)cc2)[C@H]1c1ccc(C(C)C)cc1 | 1.35 | -2.16 | 0.524 | 1.33 | -0.144 | -0.0735 | -0.138 | -0.58 | 0.324 | 1.1 |
| O=C1O[C@@H](c2ccccc2)[C@@H](c2ccccc2)N2[C@@H](c3ccc(OCCO)cc3)[C@]3(C(=O)Nc4ccccc43)[C@@H](C(=O)Nc3nc4ccccc4s3)[C@H]12 | 1.44 | -2.66 | 1.05 | 1.67 | 0.241 | 0.105 | 0.171 | 1.27 | 1.5 | 1.78 |
| O=C(CS)NCCCCCCNC(=O)[C@H]1C[C@H]2C(=O)NCC(=O)N2[C@H]1c1ccc(O)cc1 | -0.175 | -0.344 | -0.571 | -0.156 | 0.802 | -0.171 | -0.286 | -0.379 | -0.633 | 0.136 |
| CC(C)C(O)C1C=CC2C(=O)N(c3ccccc3)C(=O)C2N1Nc1ccc(C#N)cc1 (stereo not given) | 0.931 | 0.993 | 1.11 | 0.875 | 0.717 | -0.0522 | -0.452 | 0.843 | 0.892 | 1.36 |
| CN(C)CCCNC(=O)[C@@]1(Cc2ccccc2I)c2ccccc2C(=O)N(Cc2ccccc2C(F)(F)F)[C@H]1c1ccc(CO)cc1 | 0.973 | -3.4 | -1.2 | -0.327 | -0.149 | -0.176 | -0.138 | 0.612 | 0.283 | 0.376 |
| CC(C)N1CC=CC23O[C@@H]4C=CCOC(=O)[C@@H]4[C@H]2C(=O)N(CCO)[C@@H]3C1=O (stereo not given in full) | 0.723 | -0.0497 | -1.65 | -0.248 | 0.641 | -0.206 | -0.11 | -0.178 | 0.0566 | -1.15 |
| O=C(OCCF)C1=CCC(c2cccc(Cl)c2)O1 (stereo not given) | 0.628 | -0.0162 | 0.15 | 0.0307 | 0.164 | -0.169 | -0.0769 | -0.0784 | 1.53 | 0.775 |
| [N-]=[N+]=Nc1ccccc1[C@@H]1OC(c2ccc(OCCCO)cc2)=N[C@]1(CCS(=O)(=O)c1ccccc1)C(=O)N1CCOCC1 | 1.03 | 2.34 | 0.647 | 1.74 | 0.764 | 0.16 | 0.326 | 0.939 | 1.42 | 2.84 |
| CC(C)=CCCC(C)=CC(O)C1C=CC2C(=O)N(c3ccccc3)C(=O)C2N1Nc1ccccc1 (stereo not given) | 0.704 | -0.517 | 0.12 | 2.23 | 1.18 | 0.139 | 0.393 | 1.88 | 1.03 | 2.95 |
| C=CCNC(=O)[C@@H]1[C@H]2C(=O)O[C@H](c3ccccc3)[C@H](c3ccccc3)N2[C@H](c2ccc(O)cc2)[C@@]12C(=O)N(C(=O)OCCOC)c1ccccc12 | 1.2 | -1.43 | -0.211 | 0.922 | -0.42 | -0.0478 | -0.0904 | 0.215 | 1.12 | 2.27 |
| COc1ccc([Si](C)(C)[C@@H]2[C@@H](CCn3cc([C@H](O)c4ccccc4)nn3)O[C@]3(C(=O)N(Cc4cccc(N5CCOC5=O)c4)c4ccccc43)[C@H]2C)cc1 | -0.362 | -2.64 | -1.47 | -0.13 | 0.78 | -0.202 | -0.117 | -0.256 | -0.0689 | -0.85 |
| NC(=O)NCC#Cc1ccc2c(c1)[C@]1(C(=O)N2)[C@H](C(=O)N2CCCCCCC2)[C@H]2C(=O)O[C@H](c3ccccc3)[C@H](c3ccccc3)N2[C@@H]1c1ccc(OCCO)cc1 | 1.18 | -1.03 | 1.04 | 1.99 | 0.897 | 0.83 | 2.19 | 2.19 | 1.45 | 2.02 |
| CC(=O)NCCCC[C@@H]1NC(=O)[C@@H]2C[C@H](C(=O)NCCCCN(C)C)[C@H](c3ccc(O)cc3)N2C1=O | -0.989 | -0.581 | -0.594 | -0.487 | 0.367 | -0.124 | -0.214 | -0.23 | 0.646 | -0.602 |
| CCOC(=O)[C@H]1C/C=C/C[C@H](C(=O)OCC)C(=O)O[C@H]2[C@@H](OC)O[C@H](CO)[C@@H](OC(=O)Nc3ccc4c(c3)OCO4)[C@@H]2OC1=O | 0.433 | -3.52 | -0.261 | 0.346 | 0.152 | 0.0608 | 0.28 | 0.122 | 0.591 | 0.167 |
| COC(=O)C(CC#Cc1ccc2c(c1)[C@]1(C(=O)N2)[C@H](C(=O)NC[C@H](O)c2ccccc2)[C@H]2C(=O)O[C@H](c3ccccc3)[C@H](c3ccccc3)N2[C@@H]1c1ccc(OCCO)cc1)C(=O)OC | 1.45 | -1.95 | 0.696 | 1.5 | 1.1 | 0.174 | 0.986 | 0.945 | 0.053 | 2.23 |
| CCOC(=O)C1=CC[C@@H](c2ccccc2)N(S(=O)(=O)c2ccc(C)cc2)[C@H]1C(=O)OCC | 0.841 | -3.08 | -0.0319 | 0.784 | 0.289 | 0.177 | 0.77 | 0.137 | 0.962 | 0.384 |
| CCCCC(O)C1C=CC2C(=O)N(C3CCCCC3)C(=O)C2N1Nc1ccc(OC)cc1 (stereo not given) | 1.4 | -0.385 | 0.0786 | 1.05 | 0.304 | -0.0405 | 0.13 | 0.712 | 0.624 | 0.914 |
| COc1cc(C(O)C2C=CC3C(=O)N(c4ccccc4)C(=O)C3N2Nc2ccc(C#N)cc2)cc(OC)c1OC (stereo not given) | 0.626 | 0.0783 | 0.305 | 2.23 | 1.19 | 0.0115 | 0.214 | 1.42 | 1.52 | 2.79 |
| CC(C)Cc1ccc(CN2CC[C@@H](NS(=O)(=O)c3ccccc3)C2)cc1 | 0.429 | -4.17 | 0.0423 | -0.856 | -0.859 | -0.176 | -0.455 | -0.438 | -0.633 | -0.577 |
| CC(C)NC(=O)[C@@H]1c2ccccc2C(=O)N(Cc2ccccc2)[C@H]1c1ccc(CO)cc1 | -1.8 | -0.777 | -1.06 | -0.472 | 0.477 | 0.115 | -0.214 | -0.647 | 1.57 | 0.181 |
